The text below walks through data of PubChem BioAssay (Tox21).

Assay [1] in a line: qHTS assay to identify small molecule HDAC inhibitors - cell viability counter screen (AID 1259365). Note: series mostly up to about 92 µM; nearly all actives have a fitted effect of over 50% in size. Summed up:
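CellTiter-Glo luminescence (30 min, room temperature) reported viability after a 2 h compound exposure at 37 C. Cells: wild-type HCT-116, 1,500 per well, seeded the night before.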
(Quantitative high-throughput screening tests each substance at several concentrations.)

The nature of assay [2]: qHTS assay to identify small molecule agonists of the sonic hedgehog signaling (Shh) pathway - cell viability counter screen (AID 1259366). Note: nearly all actives have a fitted effect of over 50% in size. Note: potency is the fitted concentration of half-maximal effect. The procedure, abridged: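 Cytotoxicity counter screen: CellTiter-Fluor reagent added after 23 h compound exposure, then 1 h at 37C and fluorescence read. Cells were 3T3 Gli1-Luc, seeded 2,000 per well and dosed 4 h post-plating.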
A short description of assay [3]: qHTS assay to identify small molecule antagonists of the sonic hedgehog signaling (Shh) pathway - cell viability counter screen (AID 1259367). Note: nearly all actives have a fitted effect of over 55% in size. Note: potency is the fitted concentration of half-maximal effect. The procedure, abridged:
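Cytotoxicity was assessed in parallel with Shh reporter activity by measuring live-cell protease fluorescence (CellTiter-Fluor) in NIH/3T3 cells stably carrying Gli1-Luc, treated with compound under conditioned medium stimulation for 23 hr plus 1 hr reagent incubation.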

Assay [4] is described as follows: qHTS assay to identify small molecule agonists of the sonic hedgehog signaling (Shh) pathway (AID 1259368; calls by dose curve;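 note: NIH/3T3-derived 3T3Gli1-Luc cells carrying a stable Gli1-driven firefly luciferase reporter; series mostly up to about 92 µM; nearly all actives have a fitted effect of over 15% in size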). The procedure, abridged:
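Stable NIH/3T3 Gli1-Luc reporter clone; 24 hr cpd exposure after a 4 hr settling period; luminescence endpoint.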

The nature of assay [5]: qHTS assay to identify small molecule antagonists of the sonic hedgehog signaling (Shh) pathway (AID 1259369; calls by dose curve; note: nearly all actives have a fitted effect of over 45% in size; note: potency is the fitted concentration of half-maximal effect). The procedure, abridged:
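Gli1 transcriptional reporter (firefly Luc) in NIH/3T3 background, conditioned-medium activated. 24hr exposure, luminescence endpoint.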

In assay [6] the target is Estrogen receptor beta (Homo sapiens) (UniProt Q92731). Kind of assay: qHTS assay to identify small molecule agonists of the estrogen receptor beta (ER-beta) signaling pathway (AID 1259377; active = well fitted activation curve with a large enough effect in the signal ratio in the repeat runs, not every such curve was filed as active; the % refers to the signal ratio). The procedure, abridged:
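Ratiometric beta-lactamase FRET read-out came after 2 h substrate loading at room temperature. It followed 16 h compound treatment at 37C of GripTite HEK293T cells carrying a UAS-bla reporter, plated in 2% charcoal-stripped FBS medium.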

Assay [7] has the same target. Kind of assay: qHTS assay to identify small molecule antagonists of the estrogen receptor beta (ER-beta) signaling pathway (AID 1259378; active = well fitted inhibition curve with a large enough effect in the signal ratio in the repeat runs, not every such curve was filed as active; the % refers to the signal ratio). The procedure, abridged: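 ER-beta-UAS-bla HEK293T (GripTite) cells in 2% charcoal-stripped FBS medium were preincubated 6 hr at 37C, dosed with compound, then stimulated with 1 nM E2 (final) for 16 hr; beta-lactamase reporter read by B/G FRET fluorescence after 2 hr substrate loading.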

Assay [8] in a line: qHTS assay to identify small molecule agonists of the androgen receptor (AR) signaling pathway in the presence of an antagonist - cell viability counter screen (AID 1259379). Note: nearly all actives have a fitted effect of over 25% in size. Note: potency is the fitted concentration of half-maximal effect. The procedure, abridged:
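Counter screen for cell viability run in parallel with the AR agonist-mode luciferase assay. MDA-kb2 cells were co-treated with nilutamide (3.0uM final) and compounds, then incubated 16 hr at 37C, and CellTiter-Fluor fluorescence was measured.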

Assay [9] is described as follows: qHTS assay to identify small molecule agonists of the estrogen receptor beta (ER-beta) signaling pathway - cell viability counter screen (AID 1259380). Note: nearly all actives have a fitted effect of over 30% in size. The procedure, abridged: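 In this qHTS counter screen, HEK293T cells carrying an ER-beta/UAS beta-lactamase reporter, grown in 2% charcoal-stripped FBS, received compound for 16 hr; ATP-based CellTiter-Glo luminescence was then read after 30 min at room temperature.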

Assay [10] addresses Androgen receptor (Homo sapiens) (UniProt P10275). Kind of assay: qHTS assay to identify small molecule agonists of the androgen receptor (AR) signaling pathway in the presence of an antagonist (AID 1259381; calls by dose curve; note: nearly all actives have a fitted effect of over 15% in size). The procedure, abridged: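 AR antagonist background: nilutamide 3.0uM final. Cell line: MDA-kb2, MMTV-driven luciferase, responsive to both AR and GR. Exposure 16hr, 37C, no CO2; ONE-Glo luminescence.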

SMILES strings stand for the structures. Unmarked numbers belong to inactive results. Results filed as inconclusive are left out. Calls of active or inactive are those of the source. Unless noted, calls come from the whole dose curve; as a rule, active = well fitted curve in the direction sought with a large enough effect in the repeat runs; inconclusive = weak or mixed curves; inactive = no such curve, though single readings can be large; an effect the other way counts as inactive or inconclusive.

Sequence of Estrogen receptor beta (Homo sapiens) (Q92731 whole entry, looked up): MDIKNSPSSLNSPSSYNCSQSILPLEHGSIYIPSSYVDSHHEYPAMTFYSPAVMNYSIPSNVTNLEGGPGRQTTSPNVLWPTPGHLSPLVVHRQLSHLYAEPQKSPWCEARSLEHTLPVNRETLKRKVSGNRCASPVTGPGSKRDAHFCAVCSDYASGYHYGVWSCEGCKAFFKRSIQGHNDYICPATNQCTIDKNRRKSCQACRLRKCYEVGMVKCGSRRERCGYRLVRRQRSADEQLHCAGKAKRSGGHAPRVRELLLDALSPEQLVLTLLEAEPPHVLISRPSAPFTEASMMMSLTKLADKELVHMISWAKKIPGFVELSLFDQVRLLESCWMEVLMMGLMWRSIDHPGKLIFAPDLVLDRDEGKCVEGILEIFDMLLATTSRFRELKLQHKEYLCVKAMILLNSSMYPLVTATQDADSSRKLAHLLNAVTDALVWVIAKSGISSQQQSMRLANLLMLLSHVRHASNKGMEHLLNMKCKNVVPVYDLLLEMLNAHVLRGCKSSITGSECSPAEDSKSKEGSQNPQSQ
Sequence of Androgen receptor (Homo sapiens) (P10275 whole entry, looked up): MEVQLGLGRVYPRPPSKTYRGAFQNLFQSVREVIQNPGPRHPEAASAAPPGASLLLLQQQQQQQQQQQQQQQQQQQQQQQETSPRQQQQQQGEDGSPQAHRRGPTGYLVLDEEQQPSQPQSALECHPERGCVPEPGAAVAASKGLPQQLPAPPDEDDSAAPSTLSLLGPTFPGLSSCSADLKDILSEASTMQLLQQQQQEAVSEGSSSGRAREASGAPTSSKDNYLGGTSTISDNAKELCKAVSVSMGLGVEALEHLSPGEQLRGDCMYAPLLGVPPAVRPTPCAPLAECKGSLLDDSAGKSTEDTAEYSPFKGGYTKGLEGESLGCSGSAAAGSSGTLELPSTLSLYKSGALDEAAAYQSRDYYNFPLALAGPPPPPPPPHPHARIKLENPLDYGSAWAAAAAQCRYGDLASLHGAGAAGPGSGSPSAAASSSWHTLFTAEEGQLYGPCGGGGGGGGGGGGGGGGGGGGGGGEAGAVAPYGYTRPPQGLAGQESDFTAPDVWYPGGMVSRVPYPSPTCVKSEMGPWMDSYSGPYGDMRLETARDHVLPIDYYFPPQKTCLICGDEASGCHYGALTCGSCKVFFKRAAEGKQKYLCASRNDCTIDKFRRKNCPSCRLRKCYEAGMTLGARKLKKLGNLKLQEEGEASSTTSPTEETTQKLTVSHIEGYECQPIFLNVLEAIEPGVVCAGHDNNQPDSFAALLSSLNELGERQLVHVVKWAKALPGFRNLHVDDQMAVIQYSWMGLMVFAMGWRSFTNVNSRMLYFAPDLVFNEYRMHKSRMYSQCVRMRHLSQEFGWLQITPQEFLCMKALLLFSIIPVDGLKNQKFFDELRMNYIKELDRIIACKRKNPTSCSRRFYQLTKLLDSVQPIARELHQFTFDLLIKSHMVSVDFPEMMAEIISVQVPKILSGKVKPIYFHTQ

In the case of `O=S(=O)(O)SSS(=O)(=O)O`, the compound was called inactive in assay [1], in [4], in [7], in [9] and in [10]. In addition, the Potency entry in assay [2], in [3], in assay [5], in [6] and in [8] was “inactive” in each case.
As for `COCCOCCOCCOC`, the call in [1], in assay [4], in assay [7] and in [9] was inactive. Also, the Potency result in [2], in assay [3], in assay [5], in assay [6] and in assay [8] was “inactive” in each case.
Consider `NS(=O)(=O)c1ccccc1OC(F)(F)F`, for which the compound was called inactive in [1], in [4], in assay [7] and in assay [9]. Also, the Potency result in assay [2], in assay [3], in assay [5], in assay [6] and in [8] was “inactive” each time.
For `CCCCC(CC)CNC(=O)CC(C)OC(=O)CCC(=O)O` (configuration not stated), the result in [1], in assay [4] and in assay [10] was inactive. The Potency result in assay [2], in [3], in [5], in assay [6] and in assay [8] was “inactive” throughout.
Take `COc1cc([N+](=O)[O-])ccc1N`: the outcome in assay [1], in assay [4], in assay [7], in assay [9] and in [10] was inactive. Also, the Potency in assay [2] was 54.5 µM (active); in [3] it was 54.5 µM (active); in [8], 34.4 µM (active). In addition, the Potency result in assay [5] and in assay [6] was “inactive” in each case.
Regarding `CCCCCCCC/C=C\CCCCCCCC(=O)OC[C@@H](O)[C@H]1OC[C@H](O)[C@H]1O`, the outcome in assay [1], in assay [4], in assay [7] and in [9] was inactive. The Potency result in assay [2], in [3], in assay [5], in assay [6] and in assay [8] was “inactive” each time.
Turning to `CCN(CCC#N)c1ccccc1`, the call in assay [1], in [4], in [7] and in [9] was inactive. Further, the Potency result in assay [2], in [3], in assay [5], in assay [6] and in assay [8] was “inactive” throughout.
Take `CCOC(=O)C(=O)c1csc(NC=O)n1`: the compound was called inactive in [1], in [4], in [7] and in assay [9]. Besides, the Potency result in assay [2], in [3], in assay [5], in [6] and in [8] was “inactive” in each case.
For `CCOC(=O)CCc1ccccc1`, the compound was called inactive in assay [1], in assay [4], in assay [7] and in assay [9]. In addition, the Potency entry in assay [2], in [3], in assay [5], in [6] and in assay [8] was “inactive” in each case.
Turning to `CC(C)=CC(C)(C)C`, the outcome in [1], in assay [4] and in assay [9] was inactive. Besides, the Potency entry in assay [2], in assay [3], in [5], in [6] and in assay [8] was “inactive” throughout.
As to `CC(C)C(=O)Nc1cccc(C(F)(F)F)c1`, the call in assay [1], in [4], in assay [7], in assay [9] and in assay [10] was inactive. In addition, the Potency entry in assay [2], in [3], in assay [5], in assay [6] and in assay [8] was “inactive” in each case.
For the compound `C1CCN2C[C@@H]3C[C@@H](CN4CCCC[C@@H]34)[C@H]2C1`, the call in [1], in [4] and in assay [7] was inactive. Further, the Potency entry in assay [2], in assay [3], in assay [5] and in assay [8] was “inactive” in each case.
For `COC(OC)C(C)c1ccccc1` (configuration not stated), the outcome in assay [1], in [4], in [7], in [9] and in [10] was inactive. Besides, the Potency entry in assay [2], in [3], in [5], in [6] and in assay [8] was “inactive” each time.
On to `CCCCOC(=O)[C@@H](C)Oc1ccc(Oc2ccc(C(F)(F)F)cn2)cc1`, for which the compound was called inactive in assay [1], in assay [4], in assay [7] and in assay [9]. The Potency result in assay [2], in [3], in assay [5], in [6] and in assay [8] was “inactive” throughout.
As for `O=c1[nH]c(=O)c2ccccc2o1`, the call in [1], in assay [4], in assay [9] and in assay [10] was inactive. In addition, the Potency result in assay [2], in assay [3], in assay [5], in assay [6] and in assay [8] was “inactive” throughout.
With `CCC(CO)CO`, the compound was classed as inactive in assay [1], in assay [4], in [7] and in assay [9]. For the same compound, the Potency entry in [2], in assay [3], in assay [5], in assay [6] and in [8] was “inactive” each time.
On to `CC(C)COC(=O)COc1ccc(Cl)cc1Cl`, for which the compound was called inactive in assay [1], in assay [4], in assay [7], in assay [9] and in assay [10]. For the same compound, the Potency result in assay [2], in assay [3], in [5], in assay [6] and in assay [8] was “inactive” throughout.
For the compound `CCCOCCOCCOCCO`, the compound was called inactive in assay [1], in assay [4], in assay [7], in assay [9] and in [10]. The Potency result in assay [2], in [3], in assay [5], in assay [6] and in assay [8] was “inactive” each time.
`Nc1ccc(S(=O)(=O)Nc2ccccn2)cc1`: the result in assay [1], in assay [4], in assay [7], in assay [9] and in assay [10] was inactive. Besides, the Potency entry in [2], in assay [3], in assay [5], in [6] and in [8] was “inactive” in each case.
`Cn1c(=O)c2c(ncn2CC2OCCO2)n(C)c1=O`: the call in assay [1], in assay [4], in assay [7], in assay [9] and in assay [10] was inactive. Further, the Potency result in assay [2], in assay [3], in [5], in assay [6] and in assay [8] was “inactive” in each case.
Take `Nc1ccnc(=O)[nH]1`: the call in assay [1], in [4], in [7] and in [10] was inactive. For the same compound, the Potency entry in assay [2], in assay [3], in assay [5], in assay [6] and in [8] was “inactive” in each case.
`CNC(=O)C(c1ccccc1)c1ccccc1`: the outcome in assay [1], in assay [4] and in assay [9] was inactive. Further, the Potency result in [2], in [3], in assay [5], in [6] and in assay [8] was “inactive” in each case.
With `Cc1c(C(C)C)c(=O)n(-c2ccccc2)n1C`, the compound was called inactive in [1], in assay [4], in assay [7] and in [9]. Further, the Potency entry in [2], in assay [3] and in assay [8] was “inactive” in each case. Also, the Potency in [5] is 1.06 µM (active).
Take `CCCCCCCCCOCC1CO1` (configuration not stated): the result in assay [1], in [4] and in [7] was inactive. Besides, the Potency result in [2], in assay [3], in assay [5] and in [8] was “inactive” each time.
Regarding `CC(C)c1ccccc1O`, the call in assay [1], in [4], in [7] and in assay [9] was inactive. In addition, the Potency result in assay [2], in assay [3], in assay [5] and in [8] was “inactive” each time.
On to `CCOC(=O)CC(CC(=O)OCC)(OC(C)=O)C(=O)OCC`, for which the call in [1], in assay [4], in assay [7] and in assay [9] was inactive. Also, the Potency entry in assay [2], in assay [3], in assay [5] and in assay [8] was “inactive” in each case.
